Compounds with a hit are over-represented: about 6.2% of the library has one in this group of screens.
ATXN2 expr inh – reduces ATXN2 reporter expression in HEK-293 cells; HEK-293 ATXN2-luciferase reporter, luminescence, 24 h; 360,000 tested, 0.72% active; Potency, µM (highest dose often 57 µM), for the others: at the highest dose activity change, negative = inhibition, actives largely listed as inhibitors; note: % is set by controls: 0 for no effect and ±100 for the full control effect; nearly all actives have a fitted effect of over 55% in size
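qHTS (up to 57 uM final) was run with 24 h compound exposure of reporter cells at 37 °C. Each well was multiplexed: SteadyGlo luminescence measured ATXN2-luciferase expression after a fluorogenic Gly-Phe-AFC viability readout (25 uM final).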
S2 tox – cell viability loss in ATXN counter-screen. S2 cells (HEK-293 line with an ATXN2-luciferase reporter) viability, CellTiter-Fluor protease fluorescence, 24 h. Potency, µM (highest dose often 56.7 µM), usual class: cytotoxic. 400,000 tested, 0.49% active. AID 651635; note: nearly all actives have a fitted effect of over 40% in size
KB-V1 cytotox – kills drug-selected multidrug resistant KB-V1 cells; KB-V1 MDR cells viability, CellTiter-Glo, 72 h; Potency, µM (doses to about 46.1 µM), hits mostly cytotoxic; 400,000 tested, 3.4% active; AID 1347076; note: % is set by controls: 0 for no effect and ±100 for the full control effect; nearly all actives have a fitted effect of over 60% in size
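Readout: CellTiter-Glo luminescence, 10 min after addition. Cells: KB-V1 MDR subline, 72 h at 37 degrees C with compound. Analysis: corrected, normalized data fitted to concentration-effect curves.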
KB-3-1 tox – KB-3-1 parental cell cytotoxicity | Potency, µM (highest dose often 46.1 µM), usual class: cytotoxic | AID 1347075 | KB-3-1 viability, CellTiter-Glo ATP luminescence, 72 h | 400,000 tested, 1.4% active; note: % is set by controls: 0 for no effect and ±100 for the full control effect; nearly all actives have a fitted effect of over 60% in size
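Parental KB-3-1 adenocarcinoma cells in phenol-red-free DMEM with 10% FBS were pin-treated with compounds at several concentrations, incubated 72 h at 37 °C, and viability read by CellTiter-Glo luminescence; concentration-effect curves were fitted after normalization.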
HT1080 IDH1KD tx – HT-1080 IDH1 knockdown cell toxicity (counter line) | HT-1080 IDH1 knockdown viability, ATP luminescence, 48 h | Potency, µM (doses to about 46.1 µM), inactives show at the top dose activity, negative = toxicity, actives largely listed as cytotoxic | 360,000 tested, 2% active | AID 686971;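 note: 0% = DMSO wells and -100% = cell-free medium wells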
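Viability of IDH1-knockdown HT-1080 fibrosarcoma cells was assessed by CellTiter-Glo after 48 h at 37 °C with titrated compound; concentration-effect curves were classified by fit quality and response size.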
HT1080NT lethal – kills 2HG-producing HT-1080-NT fibrosarcoma cells. HT-1080-NT fibrosarcoma viability, CellTiter-Glo ATP luminescence, 48 h. Potency, µM (doses to about 46.1 µM), for the others: top-dose activity, negative = less viability, hits mostly cytotoxic. 360,000 tested, 1.6% active. AID 686970;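 note: NT is the 2HG producing partner of a matched IDH1 knockdown line; 0% = DMSO-treated cells and -100% = media-only wells without cells; nearly all actives have a fitted effect of over 55% in size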
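Compounds were tested in concentration-response format on HT-1080-NT cells for 48 hours at 37 degrees C. Cell viability came from CellTiter-Glo luminescence; curves were classified by r2, response magnitude and activity.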
Numbers without * were called inactive; i = inactive; ? = inconclusive; · = no result shown. Calls come from the whole dose curve; as a rule, active = well fitted curve in the direction sought with a large enough effect; inconclusive = small, poorly fitted or top-dose-only effect, or another doubt; inactive = no such curve, though single readings can be large; an effect the other way counts as inactive or inconclusive. Potency is the fitted concentration of half-maximal effect.

SMILES	ATXN2 expr inh	S2 tox	KB-V1 cytotox	KB-3-1 tox	HT1080 IDH1KD tx	HT1080NT lethal
O=C(Cc1ccc(-c2ccccc2)cc1)NNC(=S)NCc1ccco1	-6%	i	8.2µM*	i	-8%	-14%
Cc1onc(-c2ccccc2Cl)c1C(=O)Nc1ccc(-c2cn3cccnc3n2)cc1	-1%	i	?	i	-5%	1%
C=CCn1c(Cc2cccc3ccccc23)n[nH]c1=S	-6%	i	18µM*	i	-4%	-10%
CC(C)Oc1cc(NC(=O)CSCC(=O)Nc2cccc(C(F)(F)F)c2)c(Cl)cc1Cl	?	?	13µM*	i	?	-20%
C=C(C)C(=O)NNc1ccccc1	-24%	i	i	i	21µM*	7.3µM*
CCn1c(SC/C=C/c2ccccc2)nnc1-c1cccs1	-8%	i	13µM*	i	0%	-1%
COc1ccc(N2CCN(C(c3ccc(C)cc3)c3nnnn3C(C)(C)C)CC2)cc1 (centres undefined)	·	·	i	i	·	·
CCOC(=O)c1sc(=S)n(Cc2ccccc2)c1C	-21%	?	i	i	-16%	-5%
COc1ccc(N(C(=O)c2cccc(C)c2)S(=O)(=O)c2ccc(C)cc2)cc1	-21%	i	i	?	·	·
CCOC(=O)c1ccc(NC2=CC(=O)C(=O)c3ccccc32)cc1	-23%	?	?	?	-16%	-25%
CCOC(=O)CCC(=O)O[C@H]1[C@H](O[C@@H]2[C@@H](C)[C@H](O[C@H]3C[C@@](C)(OC)[C@@H](O)[C@H](C)O3)[C@@H](C)C(=O)O[C@H](CC)[C@@](C)(O)[C@H](O)[C@@H](C)C(=O)[C@H](C)C[C@@]2(C)O)O[C@H](C)C[C@@H]1N(C)C	3%	i	i	i	12%	-23%
CN(CC(=O)Nc1cccc(S(=O)(=O)N2CCCC2)c1)CC(=O)Nc1ccc(F)c(F)c1F	-11%	i	21µM*	i	2%	-13%
O=C(CN1CCOCC1)Nc1ncc(Cc2ccccc2Cl)s1	6%	?	?	i	15%	3%
CCC(C)c1ccccc1NC(=O)c1cc2cccc([N+](=O)[O-])c2[nH]1 (centres undefined)	-1%	?	i	i	16µM*	?
O=C1c2ccccc2C(=O)c2c1ncn2-c1ccccc1	0%	?	21µM*	?	-18%	?
O=C1CCCC2=C1C1(CCS(=O)(=O)C1)N=C(Nc1nc3ccccc3o1)N2 (centres undefined)	·	·	i	i	·	·
Cc1nc(NCC(=O)c2c[nH]c3ccccc23)sc1C	·	·	i	?	·	·
CCc1cccc2c(C(=O)C(NCCCOC)c3ccccc3)c[nH]c12 (centres undefined)	-12%	i	i	i	?	16µM*
O=C(/C=C/c1ccc([N+](=O)[O-])cc1)Nc1ncc([N+](=O)[O-])s1	·	?	8.2µM*	?	?	?
Cc1ccc(-c2noc(C3CCCN(C(=O)c4ccccc4Br)C3)n2)cc1 (centres undefined)	·	i	18µM*	?	?	-28%
Cc1ccc(C(=O)Nc2nnc(SCc3cc(=O)c4c(C)ccc(C)c4[nH]3)s2)cc1	-3%	i	i	?	·	·
COc1ccc(N(C)S(=O)(=O)c2cccc(C(=O)NCc3ccc(C)cc3)c2)cc1	-9%	i	6.5µM*	i	-11%	-10%
CCc1noc2nc(C)n(CC(=O)O)c(=O)c12	5%	i	i	i	·	·
COc1cc2nc(Cl)nc(N)c2cc1OC	9%	i	·	·	·	·
COc1ccc(CCNC(=O)C2(c3cccs3)CCOCC2)cc1OC	-1%	i	i	i	·	·
SMILES	ATXN2 expr inh	S2 tox	KB-V1 cytotox	KB-3-1 tox	HT1080 IDH1KD tx	HT1080NT lethal
Cc1cc(S(=O)(=O)Nc2cccc(C(=O)O)c2)c(C)c(S(=O)(=O)c2ccccc2)c1	9%	i	i	i	·	·
CCn1c(=O)cc(SCC(=O)N2CCN(c3ccccc3OC)CC2)c2ccccc21	25%	i	8.2µM*	i	?	-4%
COc1ccccc1CCn1cnc(Cc2cccc(F)c2)c1C(C)C	-3%	?	18µM*	?	?	?
O=C(CNC(=O)C1CCCCC1)Nc1ccccc1Cl	-2%	i	i	i	0%	5%
COc1ccc(CNC(=O)CSc2nnnn2Cc2ccccc2)cc1	-13%	i	?	16µM*	?	?
C=CCn1c(-c2ccc(Cl)cc2)c[nH]c1=S	5%	i	23µM*	21µM*	-8%	0%
COc1ccccc1-c1ccnc(-n2ncc(C(=O)N3CCN(C(C)C)CC3)c2-c2ccco2)n1	·	i	·	·	·	·
COc1ccc(C(=O)NNc2ccccc2)cc1	-1%	i	i	i	-10%	?
Cc1ccc(C2CC(C(F)(F)F)n3nc(C(=O)NCc4c(C)nn(C)c4C)c(Cl)c3N2)cc1 (centres undefined)	?	i	5.8µM*	21µM*	?	?
Cc1cc(C)c(NC(=O)CSc2nc(C)cc(C)c2C#N)c(C)c1	4%	i	i	i	·	·
CN(C)CCCN(C(=O)CCc1ccccc1)c1nc2ccc(Cl)cc2s1	?	i	23µM*	?	16µM*	23µM*
CCOC(=O)c1ccccc1NC(=O)C1CCCO1 (centres undefined)	-6%	i	i	i	-4%	-3%
CC(C)CN(CC(C)C)S(=O)(=O)N1CCC(C(=O)NCc2cccs2)CC1	-8%	i	?	i	5%	7%
COc1ccc(N2CCN(C(=O)c3nc(SC)ncc3Cl)CC2)cc1	-8%	i	i	i	·	·
COc1ccc(-c2cc(C(=O)N3CCc4c(cnc(C)c4CNC(=O)c4ccsc4)C3)[nH]n2)cc1	·	i	·	·	·	·
O=P(O)(O)C(O)(Cc1cccnc1)P(=O)(O)O	8%	i	·	·	·	·
C=C(C)COc1ccc(-c2[nH]ncc2-c2ccc(Br)cc2)c(O)c1	?	?	12µM*	5.8µM*	23µM*	15µM*
C=CC(=O)Oc1ccc(N2Cc3ccccc3C2=O)cc1	·	32µM*	i	i	-6%	1%
c1ccc2nc(-c3nc4ccccc4[nH]3)ccc2c1	?	i	?	?	13µM*	26µM*

Source: PubChem (National Center for Advancing Translational Sciences (NCATS))
